Source: PubChem BioAssay (EPA / NIEHS)
The source made the active and inactive calls. How the source made its calls: active means hit-call score of the fitted dose curve at least 0.9, where 1 is the maximum; inactive means score below 0.9.

Legend:
[1] = read-out: Monokine induced gamma interferon (MIG), CXCL9 (gene 4283); assay: BSK_BE3C_MIG: BioMAP Diversity Plus: BE3C Assay for Monokine induced gamma interferon (MIG) Biomarker Activity (AID 2283035); conditions: primary human bronchial epithelial cells; actives raise or lower the signal
How it was run: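 hu bronchial epithelial 1° cells, 24 h cpd; MIG by ELISA; bidirectional fit, DMSO = baseline.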

[2] = read-out: Transforming growth factor beta 1 (TGFb1), TGFB1 (gene 7040); assay: BSK_BE3C_TGFb1: BioMAP Diversity Plus: BE3C Assay for Transforming growth factor beta 1 (TGFb1) Biomarker Activity (AID 2283036); conditions: primary human bronchial epithelial cells; actives raise or lower the signal
How it was run: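 TGF-b1 measured via ELISA, 24 h after chemical dosing of human bronchial epithelial cells (BE3C). Overt cytotoxicity assessed in parallel by SRB (0.1%, TCA-fixed, 560 nm); analysis bidirectional relative to DMSO.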

[3] = read-out: Plasminogen activator inhibitor-1 (PAI1), SERPINE1 (gene 5054); assay: BSK_BE3C_PAI1: BioMAP Diversity Plus: BE3C Assay for Plasminogen activator inhibitor-1 (PAI1) Biomarker Activity (AID 2283037); conditions: primary human bronchial epithelial cells; actives raise or lower the signal
How it was run: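 In this multiplexed primary-cell system, bronchial epithelial cells receive test chemical and are sampled at 24 h. PAI-1 is read by ELISA, with DMSO serving as negative control for bidirectional fitting.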

[4] = read-out: urokinase plasminogen activator (uPA), PLAU (gene 5328); assay: BSK_BE3C_uPA: BioMAP Diversity Plus: BE3C Assay for urokinase plasminogen activator (uPA) Biomarker Activity (AID 2283038); conditions: primary human bronchial epithelial cells; actives raise or lower the signal
How it was run: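 Primary human bronchial epithelial cells, uPA measured by ELISA 24 h after dosing. Bidirectional change relative to DMSO; cytotoxicity checked in parallel cultures by sulforhodamine B total-protein staining.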

[5] = read-out: Urokinase-type plasminogen activator receptor (uPAR), PLAUR (gene 5329); assay: BSK_BE3C_uPAR: BioMAP Diversity Plus: BE3C Assay for Urokinase-type plasminogen activator receptor (uPAR) Biomarker Activity (AID 2283039); conditions: primary human bronchial epithelial cells; actives raise or lower the signal
How it was run: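 Chemically treated human bronchial epithelial cells (lung primary) are assayed for uPAR by ELISA after 24 h, with data fitted in both directions using DMSO as negative control.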

[6] = read-out: Interleukin-6 (IL6), IL6 (gene 3569); assay: BSK_CASM3C_IL6: BioMAP Diversity Plus: CASM3C Assay for Interleukin-6 (IL6) Biomarker Activity for (AID 2283040); conditions: primary human coronary artery smooth muscle cells; actives raise or lower the signal
[7] = read-out: Tissue plasminogen activator (tPA), PLAT (gene 5327); assay: BSK_BE3C_tPA: BioMAP Diversity Plus: BE3C Assay for Tissue plasminogen activator (tPA) Biomarker Activity (AID 2283041); conditions: primary human bronchial epithelial cells; actives raise or lower the signal
How it was run: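 Using human lung primary bronchial epithelial cells, tPA was measured by ELISA 24 h after dosing; data fitted relative to DMSO.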

[8] = read-out: Interleukin-8 (IL8), CXCL8 (gene 3576); assay: BSK_CASM3C_IL8: BioMAP Diversity Plus: CASM3C Assay for Interleukin-8 (IL8) Biomarker Activity (AID 2283042); conditions: primary human coronary artery smooth muscle cells; actives raise or lower the signal;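 further: IL-8 protein level quantified by ELISA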
[9] = read-out: Human Leukocyte Antigen - DR isotype (HLADR), HLA-DRA (gene 3122); assay: BSK_CASM3C_HLADR: BioMAP Diversity Plus: CASM3C Assay for Human Leukocyte Antigen - DR isotype (HLADR) Biomarker Activity (AID 2283043); conditions: primary human coronary artery smooth muscle cells; actives raise or lower the signal;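 further: cell-surface HLA-DR protein level quantified by ELISA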
[10] = read-out: Macrophage colony-stimulating factor (MCSF), CSF1 (gene 1435); assay: BSK_CASM3C_MCSF: BioMAP Diversity Plus: CASM3C Assay for Macrophage colony-stimulating factor (MCSF) Biomarker Activity (AID 2283044); conditions: primary human coronary artery smooth muscle cells; actives raise or lower the signal;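 further: M-CSF protein amount quantified by ELISA after 24 h exposure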
[11] = read-out: Low-density lipoprotein receptor (LDLR), LDLR (gene 3949); assay: BSK_CASM3C_LDLR: BioMAP Diversity Plus: CASM3C Assay for Low-density lipoprotein receptor (LDLR) Biomarker Activity (AID 2283045); conditions: primary human coronary artery smooth muscle cells; actives raise or lower the signal;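 further: LDLR protein level on the cell surface quantified by ELISA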
[12] = read-out: Monocyte Chemoattractant Protein-1 (MCP1), CCL2 (gene 6347); assay: BSK_CASM3C_MCP1: BioMAP Diversity Plus: CASM3C Assay for Monocyte Chemoattractant Protein-1 (MCP1) Biomarker Activity (AID 2283046); conditions: primary human coronary artery smooth muscle cells; actives raise or lower the signal;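 further: MCP-1 level quantified by ELISA 24 h after dosing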
[13] = BSK_CASM3C_Proliferation: Cell Proliferation Assessment in the BioMAP Diversity Plus: CASM3C Assay (AID 2283047); conditions: primary human coronary artery smooth muscle cells;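 further: sulforhodamine B total protein stain as relative cell number at 560 nm; sub-confluent cells exposed 48 h before staining; fitted both ways against DMSO so gain or loss of cell number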
[14] = read-out: Monokine induced gamma interferon (MIG), CXCL9 (gene 4283); assay: BSK_CASM3C_MIG: BioMAP Diversity Plus: CASM3C Assay for Monokine induced gamma interferon (MIG) Biomarker Activity (AID 2283048); conditions: primary human coronary artery smooth muscle cells; actives raise or lower the signal;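 further: MIG protein level measured by ELISA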
[15] = read-out: serum amyloid A (SAA), SAA1 (gene 6288); assay: BSK_CASM3C_SAA: BioMAP Diversity Plus: CASM3C Assay for serum amyloid A (SAA) Biomarker Activity (AID 2283049); conditions: primary human coronary artery smooth muscle cells; actives raise or lower the signal;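 further: SAA protein level quantified by ELISA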
[16] = BSK_CASM3C_SRB: Viability Assessment in the BioMAP Diversity Plus: CASM3C Assay (AID 2283050); conditions: primary human coronary artery smooth muscle cells;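 further: total protein by SRB staining as cytotoxicity measure in parallel cultures; cells exposed to compound for 24 h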
[17] = read-out: Thrombomodulin, THBD (gene 7056); assay: BSK_CASM3C_Thrombomodulin: BioMAP Diversity Plus: CASM3C Assay for Thrombomodulin Biomarker Activity (AID 2283051); conditions: primary human coronary artery smooth muscle cells; actives raise or lower the signal;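 further: thrombomodulin protein level measured by ELISA 24 h after dosing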
[18] = read-out: Tissue Factor, F3 (gene 2152); assay: BSK_CASM3C_TissueFactor: BioMAP Diversity Plus: CASM3C Assay for Tissue Factor Biomarker Activity (AID 2283052); conditions: primary human coronary artery smooth muscle cells; actives raise or lower the signal;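 further: cell surface tissue factor protein level read by ELISA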
[19] = read-out: Urokinase-type plasminogen activator receptor (uPAR), PLAUR (gene 5329); assay: BSK_CASM3C_uPAR: BioMAP Diversity Plus: CASM3C Assay for Urokinase-type plasminogen activator receptor (uPAR) Biomarker Activity (AID 2283054); conditions: primary human coronary artery smooth muscle cells; actives raise or lower the signal;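 further: cell-surface uPAR protein level quantified by ELISA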
[20] = read-out: Interferon-gamma inducible Protein 10 (IP10), CXCL10 (gene 3627); assay: BSK_hDFCGF_IP10: BioMAP Diversity Plus: hDFCGF Assay for Interferon-gamma inducible Protein 10 (IP10) Biomarker Activity (AID 2283053); conditions: primary human foreskin fibroblasts; actives raise or lower the signal
How it was run: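 Chemical-treated human skin fibroblasts (primary) were sampled at 24 h for IP-10 by ELISA. Both increases and decreases relative to DMSO were scored.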

Measured: AC50

CCOP(=S)(OCC)OP(=S)(OCC)OCC
active: [13] 29 µM
not listed: [20]
inactive: all other assays above

O=C(O)COc1cc(Cl)c(Cl)cc1Cl
active: [18] 5.98 µM
inactive: all other assays above

Cc1ccc2nc3sc(=O)sc3nc2c1
active: [19] 2.14 µM
not listed: [20]
inactive: all other assays above

O=S(=O)(C(Cl)(Cl)Cl)C(Cl)(Cl)Cl
inactive: [11] | [17]
active: [1] 7.75 µM | [2] 9.08 µM | [3] 3.87 µM | [4] 5.31 µM | [5] 7.21 µM | [6] 1.61 µM | [7] 4.81 µM | [8] 1.69 µM | [9] 1.31 µM | [10] 2.2 µM | [12] 2.28 µM | [13] 0.528 µM | [14] 3.13 µM | [15] 0.877 µM | [16] 1.54 µM | [18] 1.85 µM | [19] 3.04 µM

CCOC(=O)CC(=O)CCl
active: [2] 5.96 µM | [4] 4.09 µM | [6] 28.8 µM | [7] 3.97 µM | [9] 8.67 µM | [10] 20 µM | [13] 26.3 µM | [14] 31.6 µM | [16] 25.7 µM | [18] 14 µM
inactive: [1] | [3] | [5] | [8] | [11] | [12] | [15] | [17] | [20] | [19]

O=c1oc2ccccc2c(O)c1C(CC(O)c1ccc(-c2ccc(Br)cc2)cc1)c1ccccc1 (stereo not given)
active: [1] 10.5 µM | [2] 0.144 µM | [3] 0.915 µM | [4] 5.29 µM | [5] 5.34 µM | [6] 25 µM | [7] 0.837 µM | [8] 0.0413 µM | [9] 4.99 µM | [10] 16.3 µM | [11] 19.1 µM | [12] 7.44 µM | [13] 19.1 µM | [15] 0.0998 µM | [16] 13.9 µM | [18] 16.2 µM | [20] 5.38 µM | [19] 21.8 µM
inactive: [14] | [17]

Cc1ccccc1OP(=O)(Oc1ccccc1)Oc1ccccc1
active: [16] 8.32 µM | [20] 19 µM
inactive: all other assays above

CC(C)(C)c1ccccc1O
not listed: [20]
inactive: all other assays above

CCCCCCCCCCCCN(C)C
active: [11] 26.7 µM
inactive: all other assays above

Oc1c(Br)cc(Br)cc1Br
active: [5] 20 µM
inactive: all other assays above

O=[N+]([O-])c1ccc(Nc2ccccc2)cc1
not listed: [20]
inactive: all other assays above

CCOP(=O)(OCC)SCCSCC
inactive: all assays above

C[C@]12CC[C@@H](O)C[C@@H]1CC[C@@H]1[C@@H]2CC[C@]2(C)C(=O)CC[C@@H]12
active: [11] 29 µM
inactive: all other assays above
